An excerpt weighted towards active compounds, which were near 21% of everything screened.
Shiga toxin inh = Shiga toxin inhibition; Vero cells, Shiga toxin protein synthesis inhibition reporter; inhibition, % at 38.7 µM; 9.2% of 290,000 active; in the data active means inhibition mostly above about 28%, no sharp cut-off; inactive means mostly below about 43%; further: 0% is about no effect
Pf growth 96h = inhibits malaria parasite growth, 96 h | P. falciparum luciferase reporter growth, 96 h | Potency, µM (series often up to 28.7 µM), inactives show at the top dose activity change, negative = inhibition, hits mostly inhibitors | 6.9% of 320,000 active; further: potency means the concentration at half of the fitted maximal effect; on the % scale 0 is the no-effect control and ±100 the full control effect
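Luminescence readout: decreased luciferase signal marks inhibited growth of reporter-expressing P. falciparum in infected red cells (2% hematocrit, 0.05% parasitemia final), exposed to compound two generations (96 h, 37 C, 5% CO2).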
NS1 function inh = influenza NS1 inhibition | AID 2326 | 0.4% of 270,000 active | Potency, µM (doses to about 46.1 µM), for the others: at the top dose activity, positive = more growth; calls by dose curve; further: potency means the concentration at half of the fitted maximal effect; actives are rising curves; nearly all actives have a fitted effect of over 50% in size
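Growth recovery, yeast-based: influenza A NS1 expressed in S. cerevisiae causes slow growth, and suppressors are detected by OD600. The parent strain without NS1 is used as positive control.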
Cycloheximide cs = affects cycloheximide protein synthesis inhibition readout, counter-screen; cell reporter, cycloheximide protein synthesis inhibition counterscreen; max response, %; 12% of 300,000 active; in the data active means max response mostly above about 13%, no sharp cut-off; inactive means mostly below about 14%; further: read at 38.3 µM for the half of the compounds with a filed dose; 0% is about no effect
Giardia FBPA inh = blocks Giardia fructose-bisphosphate aldolase activity. A8B2U2. purified Giardia FBPA. Potency, µM (series often up to 59.6 µM), for inactives: at the highest dose activity, negative = inhibition, most hits filed as inhibitors. 0.71% of 290,000 active. AID 2451; further: potency means the concentration at half of the fitted maximal effect; on the % scale 0 is the no-effect control and ±100 the full control effect; nearly all actives have a fitted effect of over 55% in size
Target sequence (A8B2U2 whole entry, looked up): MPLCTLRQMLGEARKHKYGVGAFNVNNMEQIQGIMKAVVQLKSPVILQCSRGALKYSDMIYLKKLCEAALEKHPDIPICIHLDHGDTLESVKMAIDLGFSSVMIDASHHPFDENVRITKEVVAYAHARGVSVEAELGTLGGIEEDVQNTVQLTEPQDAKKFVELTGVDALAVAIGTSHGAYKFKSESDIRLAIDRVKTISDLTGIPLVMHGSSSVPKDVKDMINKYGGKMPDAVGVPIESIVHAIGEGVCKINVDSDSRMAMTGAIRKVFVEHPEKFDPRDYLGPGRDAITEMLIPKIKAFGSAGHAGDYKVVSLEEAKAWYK
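40 nM FBPA preincubated 10 min at RT with compound (up to 57.5 uM final), then substrate plus GAPDH/TPI/NAD/arsenate coupling and diaphorase/resazurin added. Fluorescence read after 20 min at RT, 525/598 nm.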
Pf growth 48h = P. falciparum growth inhibition at 48 hours (one generation) | P. falciparum luciferase growth in erythrocytes, 48 h | Potency, µM (titrated, usually from 28.7 µM), for the others: top-dose activity change, negative = inhibition, hits mostly inhibitors | 5.9% of 310,000 active | AID 504832; further: potency means the concentration at half of the fitted maximal effect; on the % scale 0 is the no-effect control and ±100 the full control effect
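Compounds are pin-transferred into medium, infected erythrocytes (2% hematocrit, 0.1% parasitemia final) are added, and plates sit one parasite generation at 37 C in 5% CO2. Detection reagent is then added and luminescence measured.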
An asterisk follows results filed as active; i = inactive; u = inconclusive; x = no result shown; + = active, no number; [ ] = dose if it differs, or a comment. Unless noted, the call rests on the fitted dose curve; in most records, active means well fitted curve in the direction sought with a large enough effect; inconclusive means small, poorly fitted or top-dose-only effect, or another doubt; inactive means no such curve, though single readings can be large; an effect the other way counts as inactive or inconclusive.

SMILES	Shiga toxin inh	Pf growth 96h	NS1 function inh	Cycloheximide cs	Giardia FBPA inh	Pf growth 48h
CCCc1nnc(NC(=O)c2ccc(S(=O)(=O)N(C)c3ccccc3OC)cc2)s1	x	13.1µM*	x	x	x	10.4µM*
O=C(Nc1ccc2c(c1)OCO2)C1CC(=O)N(c2cccc(Cl)c2)C1 (configuration not stated)	48.4	9.3%	-7.1%	11.1	-2.1%	54.2%
COc1nc(NCc2cccnc2)nc(NC2CCCCC2)n1	34.8*	u	-44.6%	71.3*	0.9%	u
CC(C)(C)c1ccc(OCc2ccc(C(=O)N/N=C/c3ccc([N+](=O)[O-])cc3)o2)cc1	58.1*	59.2%	-0.8%	23.7	4.6%	u
C=C1C2(C(=O)Nc3ccc(SC(F)F)cc3)CCC(C2)C1(C)C (configuration not stated)	-5.0	u	-6.1%	-3.8	2.5%	4.4%
CCCn1cc(CN2CCC(n3nccc3NC(=O)C(OC)c3ccccc3)CC2)c(C)n1 (configuration not stated)	-6.2	-0.8%	1.7%	1.9	4.9%	-3.4%
CCc1ccc(OCC(=O)Nc2nnc(-c3ccco3)s2)cc1	-4.2	10.4%	-18.1%	-3.1	-3.1%	31.9%
CN(C)c1ccc(-c2noc(C3CCN(C(=O)Nc4ccc(Cl)cc4)CC3)n2)cc1	51.6*	u	-1.8%	15.8*	-5.2%	u
O=C(NCc1ccccc1)C(c1ccccc1F)N(C(=O)c1csnn1)C1CCCC1 (configuration not stated)	-7.0	u	4.9%	-1.8	2.0%	-9.9%
Cc1ccc(C(=O)NCc2cccnc2)cc1S(=O)(=O)N1CCCCCC1	-5.1	u	9.7%	-1.1	x	u
O=C(CCN1C(=O)S/C(=C\c2cccs2)C1=O)NC1=NCCS1	32.1	-22.7%	1.1%	16.7*	3.0%	-0.3%
CCC1=C(OC(=O)N(CC)CC)N2C(=O)OC(=NCCc3c[nH]c4ccccc34)[C@]2(Cc2ccccc2)[C@H]2C1=CC[C@H]1C(=O)N(CC)C(=O)[C@H]12	2.7	13.1µM*	1.0%	-1.7	-9.0%	9.28µM*
C#CCOCCOCCOCCNc1nc(N2CCN(C(=O)CCCCCCCCCCNC(=O)[C@H](CCCN=C(N)N)n3cc(C[C@@H](C)CC)nn3)CC2)nc(N2CCN(C(=O)CCCCCCCCCCNC(=O)[C@@H]([C@H](C)CC)n3cc(CCCCCN)nn3)CC2)n1	x	8.28µM*	x	x	x	3.29µM*
CCc1ccc(NC(=O)Cn2c(=O)n(CCC(=O)NC3CCN(Cc4ccccc4)CC3)c(=O)c3ccccc32)cc1	-0.6	-11.9%	-4.9%	-0.4	7.9%	-12.4%
CC(NC(=O)c1ccc(N(C)C)cc1)c1ccc(F)cc1 (configuration not stated)	-13.6	-44.4%[5.75 µM]	x	1.0	4.4%	u
O=C(NC(=S)Nc1ccccc1N1CCN(C(=O)c2ccccc2)CC1)c1ccccc1F	-32.0	40.5%	14.6%	-2.9	x	u
COc1ccccc1NS(=O)(=O)c1cccc(NC(=O)c2cc3ccccc3oc2=O)c1	86.8*	0.0%	10.6%	59.6*	10.9%	40.0%
S=C(Nc1ccccc1)N1CCOCC1	-13.5	-4.9%	8.8%	-2.2	0.3%	15.8%
CN(c1ccc(C(=O)Nc2ccc3c(c2)OCCO3)cc1)S(C)(=O)=O	58.5*	179.5%	0.1%	30.9*	-4.6%	x
COc1ccc(OC)c(/C=N/NC(=O)C(=O)N2CCCCCC2)c1	-31.9	23.9%	2.2%	-2.4	x	6.3%
CCOCCCNCC(=O)NCC1CCCCC1	-4.6	1.3%	-6.1%	-2.5	u	3.9%
O=C1c2ccccc2C(=O)c2c1cccc2N1CCCC1	56.0*	0.0%	-12.7%	43.3*	u	65.8%
COC(=O)c1cc(C(=O)Nc2nc3ccccc3[nH]2)cc([N+](=O)[O-])c1	48.5*	u	-8.0%	16.5	u	u
c1ccc(CN2CCC(Nc3nc(-c4ccccc4)nc4ccccc34)CC2)cc1	-12.5	x	-124.6%	-3.0	-2.6%	8.28µM*
CN(C)c1ccc(-c2nc(N3CCNCC3)c3ccccc3n2)cc1	x	x	x	x	-20.7%	x
SMILES	Shiga toxin inh	Pf growth 96h	NS1 function inh	Cycloheximide cs	Giardia FBPA inh	Pf growth 48h
COc1cc(/C=N/NC(=O)CSc2n[nH]c(=O)[nH]c2=O)cc(OC)c1O	-7.8	-3.5%	x	-2.7	-5.9%	8.1%
COc1cc(C2c3cc4c(cc3C(OC3OC5COC(c6cccs6)OC5C(O)C3O)C3COC(=O)C23)OCO4)cc(OC)c1O (configuration not stated)	-7.0	u	-5.3%	-0.9	-14.5%	u
Cc1c(C(=O)NNC(=S)Nc2cccc(Cl)c2)nnn1-c1ccccc1	+	19.7%	-12.1%	57.3*	u	23.2%
O=C1c2ccc(Br)cc2C(=O)N1c1ccc(Cc2ccncc2)cc1	-24.8	6.3%	-12.8%	-1.1	5.5%	-3.7%
c1ccc(Nc2ncncc2-c2ccc3c(c2)OCO3)cc1	x	x	x	x	-5.2%	x
Cc1ccn(CC(=O)N2CCCC(N3CCN(c4ccccc4F)CC3)C2)n1 (configuration not stated)	-2.1	13.1µM*	4.7%	0.3	-24.0%	10.6%
N#CCCN(Cc1ccccc1)S(=O)(=O)c1cccs1	-14.9	30.3%	2.6%	-2.9	-12.1%	-5.0%
